The source of these data is PubChem BioAssay (EPA / NIEHS).

Results filed as inconclusive are left out. The source made the active and inactive calls. The calls were made as follows: active = hit-call score of the fitted dose curve at least 0.9, where 1 is the maximum; inconclusive = response in the unintended direction; inactive = score below 0.9.

This experiment in a line: ACEA_AR_antagonist_AUC_viability: ACEA Biosciences xCELLigence Real-Time Cell Analysis on Androgen Receptor Antagonism for Viability (AID 2283776).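 Also: hits lower the growth signal relative to DMSO meaning cytotoxicity.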 The procedure: ACEA_AR_antagonist is a cell-based, single-readout assay that uses 22Rv1, a human prostate cancer cell line, with measurements taken at 80 hours after chemical dosing in a 384-well plate, although TO5 and TO6 (mc0.srcf) used a 96-well plate. Differences in plate size can be ignored given data normalization.ACEA_AR_80hr is one of two assay component(s) measured or calculated from the […] assay. It is designed to make measurements of real-time cell-growth kinetics, a form of growth reporter, as detected with electrical impedance signals by Real-Time Cell Electrode Sensor (RT-CES) technology.Data from the assay component ACEA_AR_antagonist_AUC_viability was analyzed in the positive analysis fitting direction relative to DMSO as the negative control and baseline of activity. Using a type of growth reporter, loss-of-signal activity can be used to understand changes in the viability. Furthermore, this assay endpoint can be referred to as a secondary readout, because this assay has produced multiple assay endpoints where this one serves a viability function. To generalize the intended target to other relatable targets, this assay endpoint is annotated to the cell cycle intended target family, where the subfamily is cytotoxicity.
The xCELLigence system Multi-E-Plate stations were used to measure the time-dependent response to chemicals. Each compound was tested in an eight-point, 1:4 serial dilution series starting at a maximum final concentration of 100 uM. A maximum starting concentration of 0.5% DMSO was present in the 100 uM chemical samples and was diluted along with the test article dilution series. The screen was performed in biological duplicate using two separate, 96-well, E-Plates 96 for each dilution series (n = 2). Positive controls (MG132 and testosterone) and a negative control (assay media) were tested in quadruplicate on each testing plate. Then, 0.5% and 0.125% DMSO were tested in duplicates in each plate to serve as solvent controls for the 2 highest concentrations of testing compounds: 100 uM and 25 uM. Reference compounds were tested with 8 concentrations with 1:5 serial dilutions. All screening was carried out by ACEA Biosciences, Inc. (San Diego, CA). 22Rv1 cells purchased from ATCC were maintained in media supplemented with 10% fetal bovine serum (FBS). Before screening, 22Rv1 cells were preconditioned in assay medium. Cells were then detached and seeded in E-Plates 96 in assay medium. After overnight monitoring of growth once every hour, compounds were added to […] cells and remained in the medium until the end of the experiment. Cellular responses were then recorded once every 5 min for the first 5 h, and once every hour for an additional 100 h.
In the case of `C[Si](O[Si](C)(C)C)O[Si](C)(C)C`, the call was inactive.
`O=C(O)CCCCCCCC(=O)O`: the compound was called inactive.
As to `CCCC1CCC(=O)O1` (stereo not given), the result was inactive.
For the compound `O=C1NC(=O)c2ccccc21`, the outcome was inactive.
The same measure, in the same setting: next, `CC(C)c1cccc(O)c1`: “inactive”; `COc1ccc(O)cc1`: “inactive”.
Still for that read-out and setting: next, `CCCCCCCCCCCCCCCCCC(=O)OCC(CC)CCCC` (stereo not given): “inactive”.
Take `CCCC/C=C\CCCCCCCCCC=O`: the compound was classed as inactive.
As for `CCCCC[Si](OCC)(OCC)OCC`, the compound was called inactive.
On the same count and under the same terms, next, `CC1=CC(=O)NS(=O)(=O)O1`: “inactive”; `Cc1ccc(C(C)C)cc1O`: “inactive”.
What is called AC50 is the concentration at which the activity in the assay is half-maximal. With `CC(C)(C#N)c1cc(Cn2cncn2)cc(C(C)(C)C#N)c1`, the AC50 is 30 µM (active).
For `CC1(C)C(=O)N(Br)C(=O)N1Cl`, the outcome was inactive.
The same measure, in the same setting: as for `CC(C)=CCC[C@](C)(O)[C@@H]1CC=C(C)CC1`, the entry is “inactive”.
`CCCCc1ccc(N)cc1`: the result was inactive.
As for `CC(C)CCCCCCCOC(=O)c1ccc(C(=O)OCCCCCCCC(C)C)c(C(=O)OCCCCCCCC(C)C)c1`, the compound was called inactive.
As for `CC1(C)[C@@H]2CC[C@@]1(C)[C@H](O)C2`, the result was inactive.
`CC(=O)OCCOC(C)=O`: the result was inactive.
Turning to `NC(=O)NC1NC(=O)NC1=O` (stereo not given), the compound was classed as inactive.
With `CC(C)C[C@H]1C(=O)N2CCC[C@H]2[C@]2(O)O[C@](NC(=O)[C@@H]3C=C4c5cccc6[nH]c(Br)c(c56)C[C@H]4N(C)C3)(C(C)C)C(=O)N12`, the outcome was inactive.
Take `CCN(CC)CCOC(=O)c1ccc(N)cc1`: the compound was called inactive.
As to `CCCCCCCCCCCCCOS(=O)(=O)O`, the result was inactive.
Take `OC1OC[C@@H](O)[C@H](O)[C@H]1O` (stereo not given in full): the compound was classed as inactive.
The same measure, in the same setting: next, `CC(C)=CCCC(C)CC=O` (stereo not given): “inactive”; `O=C1c2ccccc2C(=O)N1SC1CCCCC1`: “inactive”.
Take `CCN(CC)c1ccc2c(-c3ccccc3C(=O)O)c3ccc(=[N+](CC)CC)cc-3oc2c1`: the compound was called inactive.
Same read-out and setting: as for `O=Nc1ccc(Nc2ccccc2)cc1`, the entry is “inactive”; as for `O=c1cc(-c2ccccc2)oc2cc(O)cc(O)c12`, “inactive”; as for `C=O`, “inactive”.
Consider `CC(=O)OCCC(C)CC(C)(C)C` (stereo not given), for which the compound was called inactive.
On to `O=C(Cl)c1cccc(C(=O)Cl)c1`, for which the AC50 was 8.27 µM (active).
As to `C=CC[N+](C)(C)CC=C`, the call was inactive.
On the same count and under the same terms, next, `CN(C)CCCN`: “inactive”.
Regarding `O=C(O)Cc1cccc2ccccc12`, the outcome was inactive.
`O=C(O)c1ccc(C(=O)O)cc1`: the outcome was inactive.
For `OCCOCCOCCOCCO`, the result was inactive.
Regarding `CSc1nc(NC2CC2)nc(NC(C)(C)C)n1`, the compound was classed as inactive.
For `BrC1CCC(Br)C(Br)CCC(Br)C(Br)CCC1Br` (stereo not given), the outcome was inactive.
With `O=C[C@@H](O)[C@H](O)[C@H](O)CO`, the result was inactive.
Regarding `NCCCN1CCOCC1`, the compound was classed as inactive.
